PubChem BioAssay AID1851 (National Center for Advancing Translational Sciences (NCATS), 2009)
Where “and” joins values, the source holds several entries; their conditions need not be identical. Identical values can stand only once. The whole screen tested about 16,000 compounds, of which about 4,000 (25%) were called active. Inconclusive results (about 26%) are left out. Calls come from the whole dose curve; as a rule, active = well fitted curve in the direction sought with a large enough effect; inconclusive = small, poorly fitted or top-dose-only effect, or effect the other way; inactive = no such curve, though single readings can be large or run the other way. A selection follows.

target: Cytochrome P450 2C9 (Homo sapiens) (UniProt P11712); assay: Cytochrome panel assay with activity outcomes; conditions: recombinant CYP, pro-luciferin dealkylation, luminescence, p450-cyp2c9; series mostly up to 57.1 µM
Sequence (P11712 whole entry, looked up): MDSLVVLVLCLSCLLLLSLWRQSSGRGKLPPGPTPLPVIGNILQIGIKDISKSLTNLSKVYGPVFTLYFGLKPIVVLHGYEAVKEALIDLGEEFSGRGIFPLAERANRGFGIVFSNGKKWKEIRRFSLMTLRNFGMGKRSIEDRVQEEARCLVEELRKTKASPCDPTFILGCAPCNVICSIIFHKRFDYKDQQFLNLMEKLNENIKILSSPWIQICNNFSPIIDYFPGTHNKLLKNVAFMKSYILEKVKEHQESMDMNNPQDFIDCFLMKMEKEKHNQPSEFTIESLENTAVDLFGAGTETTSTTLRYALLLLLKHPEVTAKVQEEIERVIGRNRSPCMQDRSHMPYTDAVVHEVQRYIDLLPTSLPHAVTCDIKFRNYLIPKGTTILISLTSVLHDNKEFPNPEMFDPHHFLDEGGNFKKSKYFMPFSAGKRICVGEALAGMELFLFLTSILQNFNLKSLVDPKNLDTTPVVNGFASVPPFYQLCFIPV
% is set by controls: 0 for no effect and ±100 for the full control effect.

activity, negative = inhibition, inactive:
Cc1cccc(CNc2cc(-c3ccccc3Cl)ncn2)c1 4.64% [at 2.29 µM], Cc1cc2ccccc2c[n+]1CC(O)C[n+]1cc2ccccc2cc1C 8.36% [at 11.4 µM], c1cncc(-c2ccc3ncnc(NCCN4CCOCC4)c3c2)c1 23.6% [at 2.29 µM], Cc1ccccc1-c1ccc2ncnc(NC3CC3)c2c1 19.9% [at 2.29 µM], O=C(O)CCCc1ccc2ccc3ccccc3c2c1 17.3% [at 11.4 µM], NC1=C2NC=N[C@@H]2N(C/C=C\c2ccccc2)C=N1 1.29% [at 11.4 µM], NC(N)=NC[C@@H]1CCCCCCN1 3.41% [at 11.4 µM], CC(C)(N=NC(C)(C)C(=N)N)C(=N)N 0.959% [at 11.4 µM], Cc1cc(Cl)nc2ccc(Cc3ccc4nc(Cl)cc(C)c4c3)cc12 0.565% [at 11.4 µM], CN1CCN(c2ncncc2-c2ccoc2)CC1 17.1% [at 2.29 µM], C[C@@H](CSC(=N)N)C(N)=O -9.17% [at 11.4 µM], c1cn(-c2ccnc(-c3ccc4c(c3)OCO4)n2)cn1 4.3% [at 2.29 µM], CC(C)C(=O)C(C)(C)CCc1ccccn1 13.3% [at 11.4 µM], CC(C)(C)CC(C)(C)c1ccc(O)c(C[N+](C)(C)[O-])c1 0.733% [at 11.4 µM], OCCN1CCN(CCC=C2c3ccccc3Sc3ccc(Cl)cc32)CC1 -0.458% [at 25.6 µM], CN(C)CCSCCO 13.5% [at 11.4 µM], N#Cc1cccc(-c2cc(-n3ccnc3)ncn2)c1 -5.24% [at 2.29 µM], Cc1cccc(CNc2nc(-c3ccccc3CN(C)C)nc3ccccc23)c1 -1.33% [at 2.29 µM], O=S(=O)(O)c1ccc(N=Nc2ccccc2)cc1 -1.61% [at 11.4 µM], COCCNc1cc(-c2ccccc2C(F)(F)F)ncn1 6.38% [at 2.29 µM], OC[C@@H](O)CNc1ncnc2ccccc12 23.8% [at 11.4 µM], OCCN(CO)CO -10.4% [at 11.4 µM], O=C1C[C@@H](O)[C@@H](O)[C@H]2[C@@H]3C(=O)N(C[C@@H]4CCCO4)C(=O)[C@@H]3CC[C@H]12 21.7% [at 11.4 µM] and 13.9% [at 11.4 µM], O=C1[C@H]2[C@H]3[C@H](O)[C@H](O)C/C(=N/OC[C@@H](O)COCc4ccco4)[C@@H]3CC[C@@H]2C(=O)N1C1CCCCC1 -9.96% [at 11.4 µM], C[C@@H]1CC[C@@H]2C(=O)N3[C@@H](CC[C@@H](C)[C@@H]3c3ccc(-c4ccco4)cc3)C(=O)N2[C@H]1c1ccc(-c2ccco2)cc1 -27.5% [at 11.4 µM]

AC50, inactive:
Cc1cc(=O)oc(C)c1C(=O)NCc1ccccc1, COc1ccc(S(N)(=O)=O)cc1C(=O)NCCCN1CCN(c2ccc(C)cc2)CC1, COc1cccc(C2=NOC(C(=O)NCc3ccccn3)C2)c1 (stereo not drawn), CCN(CC)CCNC(=O)C(C)c1nn(C)c(=O)c2ccccc12 (stereo not drawn), CC1(C)CC(O)CC(C)(C)N1CC(O)COCCOc1ccc(Br)cc1 (stereo not drawn), CCNc1ncc2nc(-c3ccc(F)cc3)c(=O)n(CCC#N)c2n1, CCn1c(SCc2ccc(C)cc2)nnc1-c1nn(-c2ccccc2)ccc1=O, O=C(Cn1cccc1C(=O)c1ccccc1)NCc1cccs1, O=C(O)c1cc(=O)c2c(Cl)cc(Cl)cc2[nH]1, O=C(CN1C(=O)NC2(CCCC2)C1=O)NCCC1=CCCCC1, COc1ccc(CCN(C)CCc2ccc(OC)c(OC)c2)cc1OC, C[C@@H]1CCC[C@H](C)N1NC(=O)c1ccc(Cl)c(S(N)(=O)=O)c1, O=[N+]([O-])c1ccc(Cl)c(-c2ccc(/C=N/c3c(-c4ccco4)nc4ccccn34)o2)c1, Cc1sc2ccccc2[n+]1CCC(C)S(=O)(=O)[O-] (stereo not drawn), Cc1ccccc1-n1c(=O)cc(N2CC(C)OC(C)C2)[nH]c1=O (stereo not drawn), COc1ccc(-n2c(C)nn(C)c2=O)cc1, O=C(Nc1ccccc1)N1CC2(CCN(C(=O)c3cnccn3)CC2)C1, CCn1cc(C(=O)O)c(=O)c2cnc(N3CCNCC3)nc21, Cc1c(CC(C)(C)C(=O)O)n(Cc2ccc(Cl)cc2)c2ccc(F)cc12, COc1ccc(NC(=O)N2CCC3(CC2)CCN(C(=O)c2cccc(F)c2)CC3)cc1, Cc1ccc(C)c(-n2c(CNC(=O)c3ccco3)nnc2SCC(=O)N2CCc3ccccc32)c1, CCOC(=O)C(C(=O)NCc1ccc(C)cc1)c1ncc(C(F)(F)F)cc1Cl (stereo not drawn), CN(C)CCO[C@](C)(c1ccccc1)c1ccccn1, CCCCCCCCCCCCCCCC(=O)C(F)(F)F, COc1cccc(C(=O)Nc2nc3c(s2)CN(C)CC3)c1, O=C(c1cnccn1)N1CCC[C@@]2(CCN(c3ncccn3)C2)C1, Cc1ccc(CNC(=O)CCc2c(C)nc3ncnn3c2C)cc1, CC1(C)S[C@@H]2[C@H](NC(=O)[C@H](C(=O)O)c3ccsc3)C(=O)N2[C@H]1C(=O)O, CC(C)OC(=O)c1cccc(C(=O)Oc2ccc(Br)cc2)n1

AC50, active:
C(=N\N1CCN(C2c3ccccc3-c3ccccc32)CC1)/c1cccnc1 200 nM, Cc1cc(C)c(NC(=O)C(C)Sc2nnc(-c3ccco3)n2-c2ccccc2)c(C)c1 (stereo not drawn) 10000 nM, COC(=O)C/C=C\[C@@H](C)[C@@H](/C=N\OC[C@@H]1O[C@H](c2ccccc2)C=C[C@@H]1Oc1ccc(OC)cc1)NS(=O)(=O)c1ccc(C)cc1 1260 nM, CC1=C(C(N)=O)C(c2cccs2)n2nc(-c3cccc(Cl)c3)nc2N1 (stereo not drawn) 12600 nM, Cc1cccc2sc(NC(=O)C3c4ccccc4Oc4ccccc43)nc12 1260 nM, CCOC(=O)C1=C(C)NC(=O)NC1c1ccoc1 (stereo not drawn) 12600 nM, CC(=O)N1N=C(c2cccc([N+](=O)[O-])c2)OC1c1ccccc1Cl (stereo not drawn) 891 nM, CCc1cc2c(NCc3ccco3)ncnc2s1 4470 nM, CCCc1ccc(-c2cc(C(=O)NN3CCOCC3)c3ccccc3n2)cc1 2510 nM, C/C(=N\N=C(c1ccccc1)c1ccccc1)c1cccs1 708 nM, COC(=O)[C@@]1(Cc2ccccc2)[C@H]2c3cc(C(=O)N4CCCC4)n(Cc4cccc5ccccc45)c3C[C@H]2CN1C(=O)c1ccccc1 251 nM, CC(=O)N1N=C(c2cccc([N+](=O)[O-])c2)OC1c1ccc(Cl)cc1Cl (stereo not drawn) 1260 nM, COC(=O)C/C=C\[C@@H](C)[C@@H](/C=N\O[C@@H](C)c1cc(-c2c(C)cc(C)cc2C)no1)NS(=O)(=O)c1ccc(C)cc1 2510 nM, CCCCNC(=O)CSc1nc2cc(OC)c(OC)cc2c(=O)n1Cc1ccc(OC)cc1 2240 nM, Cc1nc(C(=O)Nc2ccc(Cl)cc2Cl)nn1-c1cc(OC(C)C)c(Cl)cc1Cl 2510 nM, CCc1ccc2c(c1)c(N=NC1=NC(=O)CS1)c(O)n2CC 12600 nM, O=C(COc1ccccc1)Nc1cc(C(F)(F)F)ccc1N1CCCC1 14100 nM, C/C(=N\N1CCN(C2c3ccccc3-c3ccccc32)CC1)c1ccncc1 2240 nM, Cc1nc2c(c(-c3ccccc3)c1C#N)C(=O)c1ccccc1-2 447 nM, Cc1ccc(/C=C/C2=Cc3c(sc(NC(=O)CSc4n[nH]c(N)n4)c3C#N)C(C)(C)C2)o1 2820 nM, CCCNC(=O)OC[C@H]1O[C@@H](CCO/N=C\[C@@H](NS(=O)(=O)c2ccc(C)cc2)[C@H](C)/C=C\CC(=O)OC)C=C[C@@H]1Oc1ccc(OC)cc1 3980 nM, Cc1ccccc1NC(=S)NC(=O)c1cc(-c2ccccc2)nc2ccccc12 3550 nM, CCOc1cc(CNCCc2ccc(S(N)(=O)=O)cc2)cc(Cl)c1OCc1ccccc1 12600 nM, CCN(C(=O)CSc1nc2cc(C(=O)OC)ccc2c(=O)n1Cc1ccco1)c1cccc(C)c1 200 nM, Cc1ccc(C)n1N1C(=O)/C(=C\c2ccc(Cl)cc2)SC1=S 5010 nM, COC(=O)c1cc(NS(=O)(=O)c2ccc(N3CCCCC3)c([N+](=O)[O-])c2)cc(C(=O)OC)c1 631 nM, Cc1ccc(O)c(C(=O)c2cc(C#N)c(=O)n(-c3c(C)n(C)n(-c4ccccc4)c3=O)c2)c1 15800 nM, C/C(=N\N1CCN(C2c3ccccc3-c3ccccc32)CC1)c1cccnc1 562 nM, CCOc1ccc(/C=C/C2=Cc3c(sc(NC(=O)CSc4n[nH]c(N)n4)c3C#N)C(C)(C)C2)cc1 10000 nM, COCCNC(=O)CSc1nc2ccc(N3CCOCC3)cc2c(=O)n1Cc1ccc(OC)cc1 5620 nM, Cc1nn(-c2nc3ccccc3[nH]2)c(N)c1-c1ccc(Cl)cc1 3980 nM, Cc1ccc(-c2cc(C(=O)NN=C3CCCC3)c3ccccc3n2)cc1 12600 nM, COc1ccc(OCCn2c(C)c(/C=N/n3cnnc3)c3ccccc32)cc1 316 nM, O=C(Cn1c(-c2cscn2)nc2ccccc21)Nc1cc(F)ccc1F 15800 nM
